# Laboratory results taken from article PMC7862700, “An all-to-all approach to the identification of sequence-specific readers for epigenetic DNA modifications on cytosine”.
# Assays:
# Experiment in all cases: DAPPL (digital affinity profiling via proximity ligation, sequencing); 10 mM Tris-HCl pH 7.5, 50 mM NaCl, 1 mM DTT, 4% glycerol, room temperature, 30 min; GST-TFs on glutathione beads, 16-mer random dsDNA library, 0.1% formaldehyde crosslink after washing; high values mean tight binding
# FEV = target: T1, FEV (Homo sapiens, UniProt Q99581 1-238); details: protein: recombinant; tags: N-terminal GST; dsDNA, one strand shown
# T1 sequence: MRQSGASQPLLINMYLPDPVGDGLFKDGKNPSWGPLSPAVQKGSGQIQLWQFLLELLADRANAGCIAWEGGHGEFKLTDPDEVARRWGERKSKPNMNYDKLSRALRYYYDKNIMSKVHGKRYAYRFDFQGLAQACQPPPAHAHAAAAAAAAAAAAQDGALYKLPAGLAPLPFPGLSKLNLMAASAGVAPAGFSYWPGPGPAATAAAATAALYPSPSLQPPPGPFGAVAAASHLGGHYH
# In short: (§1)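 Yeast served to express human transcription factors as GST fusions, which were then captured on glutathione beads and labelled with DNA barcodes. Pooled with a tag-only sample, they were incubated with 200 nmole of a 16-mer random double-stranded DNA library for 30 min at room temperature in Tris/NaCl/DTT/glycerol buffer, washed, crosslinked with 0.1% formaldehyde, ligated by proximity, amplified by PCR and sequenced. Dividing each hexamer's read frequency for a factor by its frequency for the tag-only sample gives the binding signal.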
# ETV5 = ETV5 (Homo sapiens, UniProt P41161 1-510); details: protein: recombinant; tags: N-terminal GST; dsDNA, one strand shown
# Sequence of ETV5 (P41161 whole entry): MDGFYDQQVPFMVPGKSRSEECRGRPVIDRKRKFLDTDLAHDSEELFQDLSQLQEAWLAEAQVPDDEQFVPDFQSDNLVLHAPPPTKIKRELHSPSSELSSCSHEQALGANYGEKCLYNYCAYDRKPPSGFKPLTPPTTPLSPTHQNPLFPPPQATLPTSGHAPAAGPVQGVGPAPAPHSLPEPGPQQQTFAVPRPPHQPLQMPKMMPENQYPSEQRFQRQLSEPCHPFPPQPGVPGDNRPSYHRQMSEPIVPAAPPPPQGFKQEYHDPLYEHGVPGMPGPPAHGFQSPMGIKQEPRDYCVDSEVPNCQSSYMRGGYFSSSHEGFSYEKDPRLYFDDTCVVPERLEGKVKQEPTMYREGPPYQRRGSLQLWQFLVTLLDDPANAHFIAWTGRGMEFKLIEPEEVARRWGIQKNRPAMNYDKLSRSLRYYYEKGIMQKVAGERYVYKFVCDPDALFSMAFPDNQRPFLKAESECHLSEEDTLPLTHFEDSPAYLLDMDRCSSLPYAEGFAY
# In short: as §1
# HSF1 = HSF1 (Homo sapiens, UniProt Q00613 1-529); details: protein: recombinant; tags: N-terminal GST; chain copies: 3; dsDNA, one strand shown
# Sequence of HSF1 (Q00613 whole entry): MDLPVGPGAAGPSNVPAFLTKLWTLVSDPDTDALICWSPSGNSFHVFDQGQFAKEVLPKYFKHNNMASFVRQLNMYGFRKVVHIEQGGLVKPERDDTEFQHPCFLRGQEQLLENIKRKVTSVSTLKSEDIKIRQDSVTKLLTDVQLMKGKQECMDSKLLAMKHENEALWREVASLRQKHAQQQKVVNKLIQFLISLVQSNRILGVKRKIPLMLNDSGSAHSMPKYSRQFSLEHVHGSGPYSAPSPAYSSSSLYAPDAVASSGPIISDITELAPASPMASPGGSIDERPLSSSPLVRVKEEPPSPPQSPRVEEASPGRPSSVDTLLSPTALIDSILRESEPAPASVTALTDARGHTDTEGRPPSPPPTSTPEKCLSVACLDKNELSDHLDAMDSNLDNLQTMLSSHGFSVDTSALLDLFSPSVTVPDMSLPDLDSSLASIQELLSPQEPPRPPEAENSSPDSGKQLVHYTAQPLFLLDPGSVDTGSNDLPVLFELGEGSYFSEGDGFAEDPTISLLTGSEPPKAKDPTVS
# In short: as §1
# SPIC = target: T2, SPIC (Homo sapiens, UniProt Q8N5J4 1-248); details: protein: recombinant; tags: N-terminal GST; dsDNA, one strand shown
# T2 sequence: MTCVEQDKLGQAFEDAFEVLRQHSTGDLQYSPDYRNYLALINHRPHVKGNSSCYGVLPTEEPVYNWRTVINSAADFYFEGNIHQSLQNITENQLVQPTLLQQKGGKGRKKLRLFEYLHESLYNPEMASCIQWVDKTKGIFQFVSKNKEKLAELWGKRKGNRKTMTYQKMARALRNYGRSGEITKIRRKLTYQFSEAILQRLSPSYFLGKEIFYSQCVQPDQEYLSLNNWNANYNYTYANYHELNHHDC
# In short: as §1
# ELF4 = ELF4 (Homo sapiens, UniProt Q99607 1-663); details: protein: recombinant; tags: N-terminal GST; dsDNA, one strand shown
# Sequence of ELF4 (Q99607 whole entry): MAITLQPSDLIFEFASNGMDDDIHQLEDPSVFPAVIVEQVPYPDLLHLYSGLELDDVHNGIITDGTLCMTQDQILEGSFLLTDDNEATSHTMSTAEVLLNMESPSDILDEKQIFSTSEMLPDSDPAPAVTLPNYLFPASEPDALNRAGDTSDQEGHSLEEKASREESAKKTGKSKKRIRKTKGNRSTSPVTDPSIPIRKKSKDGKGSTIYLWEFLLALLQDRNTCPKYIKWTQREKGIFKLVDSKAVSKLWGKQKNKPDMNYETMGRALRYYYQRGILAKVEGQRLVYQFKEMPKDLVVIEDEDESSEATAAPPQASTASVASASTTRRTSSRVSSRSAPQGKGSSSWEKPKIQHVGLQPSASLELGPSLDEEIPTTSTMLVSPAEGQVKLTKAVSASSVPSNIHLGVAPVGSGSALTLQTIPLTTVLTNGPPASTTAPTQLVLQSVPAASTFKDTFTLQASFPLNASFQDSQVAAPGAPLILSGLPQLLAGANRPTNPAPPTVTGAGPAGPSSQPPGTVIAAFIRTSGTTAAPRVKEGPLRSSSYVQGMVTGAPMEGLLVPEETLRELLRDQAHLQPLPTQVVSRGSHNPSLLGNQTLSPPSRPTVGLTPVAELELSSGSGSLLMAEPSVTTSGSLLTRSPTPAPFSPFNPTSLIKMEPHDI
# In short: as §1
# ELK4 = target: T3, ELK4 (Homo sapiens, UniProt P28324-2 1-405); details: protein: recombinant; tags: N-terminal GST; dsDNA, one strand shown
# T3 sequence: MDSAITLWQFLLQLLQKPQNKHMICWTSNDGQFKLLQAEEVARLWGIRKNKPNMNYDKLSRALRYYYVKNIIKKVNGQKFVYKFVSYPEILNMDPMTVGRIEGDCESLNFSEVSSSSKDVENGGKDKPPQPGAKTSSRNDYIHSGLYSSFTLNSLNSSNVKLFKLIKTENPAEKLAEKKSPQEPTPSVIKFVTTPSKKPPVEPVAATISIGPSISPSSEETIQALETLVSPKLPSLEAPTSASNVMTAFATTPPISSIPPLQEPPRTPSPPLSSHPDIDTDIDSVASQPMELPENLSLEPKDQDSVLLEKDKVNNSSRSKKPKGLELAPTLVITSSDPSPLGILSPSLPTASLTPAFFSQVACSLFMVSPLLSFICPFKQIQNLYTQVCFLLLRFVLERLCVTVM
# In short: as §1
# ETV2 = target: T4, ETV2 (Homo sapiens, UniProt O00321 1-342); details: protein: recombinant; tags: N-terminal GST; dsDNA, one strand shown
# T4 sequence: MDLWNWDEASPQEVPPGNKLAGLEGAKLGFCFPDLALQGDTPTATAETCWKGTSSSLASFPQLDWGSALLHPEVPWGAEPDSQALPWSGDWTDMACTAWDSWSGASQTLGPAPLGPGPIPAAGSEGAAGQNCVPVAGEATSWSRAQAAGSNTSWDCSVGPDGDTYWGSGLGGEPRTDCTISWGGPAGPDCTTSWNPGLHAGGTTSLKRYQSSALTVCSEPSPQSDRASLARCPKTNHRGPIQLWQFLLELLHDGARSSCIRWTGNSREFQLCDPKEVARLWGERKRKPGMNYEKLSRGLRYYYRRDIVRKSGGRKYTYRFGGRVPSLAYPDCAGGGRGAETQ
# In short: as §1
# ELF3 = target: T5, ELF3 (Homo sapiens, UniProt P78545 1-371); details: protein: recombinant; tags: N-terminal GST; dsDNA, one strand shown
# T5 sequence: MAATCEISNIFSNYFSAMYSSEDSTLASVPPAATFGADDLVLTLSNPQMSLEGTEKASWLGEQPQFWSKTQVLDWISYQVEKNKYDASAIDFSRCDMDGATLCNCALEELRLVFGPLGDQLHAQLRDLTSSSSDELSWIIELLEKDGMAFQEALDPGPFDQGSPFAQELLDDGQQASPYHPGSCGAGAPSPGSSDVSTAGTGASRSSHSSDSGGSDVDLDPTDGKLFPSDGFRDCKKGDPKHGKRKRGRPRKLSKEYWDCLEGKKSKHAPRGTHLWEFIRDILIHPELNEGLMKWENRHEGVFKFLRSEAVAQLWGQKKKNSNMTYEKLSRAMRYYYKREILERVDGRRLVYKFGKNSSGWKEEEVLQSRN
# In short: as §1
# CRX = CRX (Homo sapiens, UniProt O43186 1-299); details: protein: recombinant; tags: N-terminal GST; dsDNA, one strand shown
# Sequence of CRX (O43186 whole entry): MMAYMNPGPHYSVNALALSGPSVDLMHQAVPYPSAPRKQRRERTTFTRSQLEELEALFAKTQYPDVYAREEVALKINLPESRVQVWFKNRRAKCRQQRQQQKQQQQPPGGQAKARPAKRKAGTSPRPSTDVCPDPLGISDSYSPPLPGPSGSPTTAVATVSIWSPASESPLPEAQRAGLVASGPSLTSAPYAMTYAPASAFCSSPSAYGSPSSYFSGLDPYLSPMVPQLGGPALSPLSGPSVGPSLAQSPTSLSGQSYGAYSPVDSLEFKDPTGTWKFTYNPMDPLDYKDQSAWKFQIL
# In short: as §1
# ETV1 = ETV1 (Homo sapiens, UniProt P50549 1-477); details: protein: recombinant; tags: N-terminal GST; dsDNA, one strand shown
# Sequence of ETV1 (P50549 whole entry): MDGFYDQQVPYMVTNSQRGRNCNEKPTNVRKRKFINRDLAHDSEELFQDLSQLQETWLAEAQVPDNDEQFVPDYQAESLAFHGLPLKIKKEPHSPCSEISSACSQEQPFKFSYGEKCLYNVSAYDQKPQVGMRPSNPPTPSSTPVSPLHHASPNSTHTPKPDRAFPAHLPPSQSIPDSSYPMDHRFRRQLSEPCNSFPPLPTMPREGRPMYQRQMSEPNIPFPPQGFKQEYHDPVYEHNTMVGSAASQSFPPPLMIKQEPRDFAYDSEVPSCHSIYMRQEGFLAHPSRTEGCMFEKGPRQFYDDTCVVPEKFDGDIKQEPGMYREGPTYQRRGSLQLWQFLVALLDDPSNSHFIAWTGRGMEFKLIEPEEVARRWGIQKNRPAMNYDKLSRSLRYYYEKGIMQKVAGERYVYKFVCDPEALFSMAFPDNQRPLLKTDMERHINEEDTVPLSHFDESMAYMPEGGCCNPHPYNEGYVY
# In short: as §1
sequence,measurement,setting,value
CCCCCT,binding signal,FEV,"1.18 fold enrichment (6-mer frequency, TF over GST control)"
same,binding signal,ETV5,"1.29 fold enrichment (6-mer frequency, TF over GST control)"
same,binding signal,HSF1,"1.02 fold enrichment (6-mer frequency, TF over GST control)"
same,binding signal,SPIC,"1.31 fold enrichment (6-mer frequency, TF over GST control)"
same,binding signal,ELF4,"1.35 fold enrichment (6-mer frequency, TF over GST control)"
same,binding signal,ELK4,"1.58 fold enrichment (6-mer frequency, TF over GST control)"
same,binding signal,ETV2,"1.17 fold enrichment (6-mer frequency, TF over GST control)"
same,binding signal,ELF3,"1.39 fold enrichment (6-mer frequency, TF over GST control)"
same,binding signal,CRX,"1.07 fold enrichment (6-mer frequency, TF over GST control)"
same,binding signal,ETV1,"1.2 fold enrichment (6-mer frequency, TF over GST control)"
